The source of these data is PubChem BioAssay AID1069 (NMMLSC, 2008).

Structures are written as SMILES. Calls of active or inactive are those of the source.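 Rule for the calls: active = high combined rank on largest and smallest cell-count-weighted shift across three tests, rank score above 45, floors 50 and 25 (some results past the limit were not filed as active); inactive = the rest.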

The nature of this assay: activators of LNCaP cell differentiation, retest, confirmation, side scatter shift, flow cytometry (AID 1069).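 Note: LNCaP human prostate cancer cells in low-serum medium with charcoal-stripped FBS; percent of cells with raised granularity gated so DMSO controls show 10%.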 To be noted: 4 d, at 100 µM, stronger effect = higher value. A general note: Flow cytometry measures light scatter and fluorescence of single cells or particles in a stream.
`O=C(NCC1CCCO1)C1CC(c2ccc(Cl)c(Cl)c2)=NO1` (stereo not drawn): the side scatter shift is 8.2% (inactive).
In the case of `Cc1ccc(C2=Nc3ccccc3NC(C)(c3ccc(C)o3)C2)o1` (stereo not drawn), the side scatter shift was 7.1% (inactive).
On to `O=C(CSc1c[nH]c2ccccc12)N1CCOCC1`, for which the side scatter shift is 11.4% (inactive).
As for `COc1ccc(CCNC(=O)C2CCN(Cc3nc(-c4cccc(Cl)c4)oc3C)CC2)cc1OC`, the figure is 20% (inactive).
Under `Cc1ccc2c(c1)NC(=O)C(CC(=O)NCCCN1CCN(c3cc(Cl)ccc3C)CC1)O2` (stereo not drawn) stands 0% (inactive); under `CCCCCn1c(=N)n(CC(O)COc2ccccc2OC)c2ccccc21` (stereo not drawn), 15% (inactive); under `Cc1cccc(OCCn2c(=O)n(C)c3ccccc32)c1`, 26.7% (inactive).
As for `Cc1cc(=O)n2nc(N3CCCC(C(=O)NCc4ccco4)C3)sc2n1` (stereo not drawn), the figure is 7.4% (inactive); as for `N#CC(C(=O)c1ccco1)c1ccccn1` (stereo not drawn), 2.5% (inactive); as for `O=C(Cn1ccc2ccccc2c1=O)NCCC(=O)N1CCN(c2cccc(C(F)(F)F)c2)CC1`, 5.2% (inactive).
Regarding `COc1ccc(-c2cc3c(=O)n(CC(=O)NC4CCN(Cc5ccccc5)CC4)ncn3n2)cc1`, the side scatter shift was 36.1% (inactive).
On to `O=C(Cn1cnc2ccccc2c1=O)NCCC(=O)N1CCN(c2ccccc2)CC1`, for which the side scatter shift is 17.1% (inactive).
As for `COc1ccc(Cl)cc1N1CCN(CCNC(=O)Nc2ccccc2C)CC1`, the figure is 16.7% (inactive).
As for `COc1cc2c(C(=O)NCCCN3CCN(c4cccc(Cl)c4)CC3)cn(C)c(=O)c2cc1OC`, the figure is 53.3% (inactive); as for `Cc1oc(-c2ccc(Cl)cc2)nc1CN1CCC(C(=O)NCCCN2CCOCC2)CC1`, 41.7% (inactive).
As for `Cc1cccc(-c2nc(CN3CCCC(C(=O)NC4CCCCCC4)C3)c(C)o2)c1` (stereo not drawn), the figure is 41.2% (inactive).
For `CCOC(=O)N1CCN(C(=O)CCc2c(C)nc3c(c(C)nn3-c3ccc(C)c(C)c3)c2C)CC1`, the side scatter shift is 0% (inactive).
For the compound `CCC(CC)C(=O)Nc1cccc(C(=O)NCc2ccco2)c1`, the side scatter shift is 14.1% (inactive).
Under `CN1CCN(CCCNC(=O)c2cc3c(-c4ccc(Cl)cc4)nn(C)c3s2)CC1` stands 14.3% (active); under `Cc1oc(-c2ccc(Cl)cc2)nc1CN1CCCC(C(=O)NCc2cccnc2)C1` (stereo not drawn), 25% (inactive).
As for `Cc1ccc(C)c2[nH]c(=O)c(CN(CCN3CCCC3)C(=O)Nc3cccc(Cl)c3)cc12`, the figure is 20% (inactive); as for `COc1ccc(S(=O)(=O)Nc2ccc(F)c(Cl)c2)cc1OC`, 44.4% (inactive); as for `CCOc1ccc(-c2cc(C(=O)NCCCN3CCN(CC)CC3)c3ccccc3n2)cc1`, 28.2% (active).
Under `COc1ccc(-n2c(C)nc3c(cnn3-c3ccc(Cl)cc3)c2=O)cc1` stands 4.4% (inactive); under `COc1ccc(-c2ccc(-c3noc(-c4ccccc4)n3)c(OC)n2)cc1`, 56.7% (inactive).
Consider `Cc1cc2c(=O)n(CC(=O)N3CCN(c4ccccc4)CC3)cnc2s1`, for which the side scatter shift is 30.4% (inactive).
For `Cc1nc2ncnn2c(C)c1CCC(=O)NCCCN1CCN(c2cccc(Cl)c2)CC1`, the side scatter shift was 37.9% (inactive).
Under `O=S(=O)(Nc1cccc2ncccc12)c1cccs1` stands 14.3% (inactive); under `COc1ccc(-n2c3c(cc(C(=O)N4CCC(C)CC4)c2=O)C(=O)CC(C)(C)C3)cc1`, 20% (inactive).
As for `O=C(Cc1ccc(-n2cccc2)cc1)NCc1cccs1`, the figure is 28.8% (inactive).
As for `Cc1noc(C)c1S(=O)(=O)N1CCC(C(=O)NCCN2CCC(C)CC2)CC1`, the figure is 12.7% (inactive).
With `CCOc1ccc2ccccc2c1C(=O)N1CCN(c2ccccc2)CC1`, the side scatter shift is 21.1% (inactive).
For `COc1ccc(/C=N/c2nc3ccccc3n2C)cc1OC`, the side scatter shift was 10% (inactive).
Under `CN(C(=O)c1ccccn1)c1nnc(-c2cccnc2)s1` stands 8.3% (inactive); under `Cc1ccc(-c2noc(CCC(=O)NC3CCN(Cc4ccccc4)CC3)n2)cc1`, 33.3% (inactive); under `Cc1nc2c3cnn(-c4ccccc4)c3ncn2n1`, 5% (inactive).
As for `O=c1cc(N2CCN(c3ccc(F)cc3)CC2)[nH]c(=O)n1C1CCCCC1`, the figure is 16.8% (inactive); as for `CCOC(=O)C1CCCN(C(=O)Cn2cccc2C(=O)c2ccccc2)C1` (stereo not drawn), 6% (inactive).
